Most compounds without a hit are left out; they make up all but 3.3% or so of the library.
FGF22 binding-1 – binders of human FGF22 protein, primary screen, FGF22 synaptogenesis inhibitor project, biophysical, thermal shift, single point; hit rate 1.5% among 340,000; recombinant FGF22 thermal shift, SYPRO orange fluorescence; percent of sucrose octasulfate shift, DMSO zero; Fibroblast growth factor 22 (Homo sapiens), Q9HCT0; activity (Tm shift, normalised), % at 9.99 µM;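 active = mean Tm shift, scaled 0 neutral to 100 positive control, at about 1.3% or above, every replicate too, limit read from the data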
SIRT5 inh – SIRT5 desuccinylase inhibitors, primary screen, biochemical, fluorescence imaging, single point, set 5. NAD-dependent protein deacylase sirtuin-5, mitochondrial (Homo sapiens), Q9NXA8. Purified SirT5, succinyl-peptide AMC, trypsin-coupled fluorescence. inhibition, % at 15 µM. hit rate 1.1% among 330,000; in the data active = inhibition above about 15%
Target sequence (Q9NXA8 whole entry, looked up): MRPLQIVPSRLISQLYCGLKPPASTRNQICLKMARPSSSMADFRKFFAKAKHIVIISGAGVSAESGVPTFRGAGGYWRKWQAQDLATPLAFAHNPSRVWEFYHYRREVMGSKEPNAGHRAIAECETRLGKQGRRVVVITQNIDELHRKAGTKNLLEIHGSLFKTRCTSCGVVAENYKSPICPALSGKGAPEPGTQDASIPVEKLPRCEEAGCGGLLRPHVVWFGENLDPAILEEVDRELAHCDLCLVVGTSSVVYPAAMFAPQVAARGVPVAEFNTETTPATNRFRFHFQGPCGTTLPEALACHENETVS
ERAP1 inh – human ERAP1 aminopeptidase inhibitors, primary screen, biochemical, single point, plate reader; Endoplasmic reticulum aminopeptidase 1 (Homo sapiens), Q9NZ08; inhibition, % at 10.7 µM; AID 652197, 2013; recombinant ERAP1, Leu-AMC fluorescence, 60 min; hit rate 0.15% among 340,000;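 active = mean replicate inhibition of at least 30%, or all replicates individually reaching that 30% level; inactive = mean below 30% and not every replicate reaching it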;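 note: 0% = neutral control wells and 100% = L-leucinethiol positive control wells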
CASP6 VEID inh – human caspase-6 inhibitors, primary screen, biochemical, VEID-R110 fluorescence, single point, set 2. inhibition, % at 12.5 µM. hit rate 0.53% among 350,000. AID 686996, 2013. purified caspase-6, Z-VEID-R110 cleavage fluorescence;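 active = mean inhibition across replicates at least about 35%, with every replicate also reaching that limit, limit read from the data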;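 note: 0% = median of neutral control wells and 100% = no fluorescence left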
Target sequence (P55212 24-179 limits assumed): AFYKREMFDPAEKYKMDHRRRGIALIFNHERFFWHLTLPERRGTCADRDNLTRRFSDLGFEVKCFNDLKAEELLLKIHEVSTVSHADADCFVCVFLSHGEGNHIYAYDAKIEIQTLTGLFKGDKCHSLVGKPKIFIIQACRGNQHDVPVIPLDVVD
Target sequence (P55212 194-293 limits assumed): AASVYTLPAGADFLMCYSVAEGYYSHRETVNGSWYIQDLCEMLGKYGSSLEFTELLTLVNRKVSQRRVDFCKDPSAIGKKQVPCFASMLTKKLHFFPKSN
GSIS activator – GLuc luminescence reporter in INS-1E cells, primary screen for activators of glucose-dependent secretion of insulin. INS-1E GLuc reporter insulin secretion, 2-3 h. hit rate 0.61% among 370,000. activation, % at 16.6 µM. AID 743287, 2014;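 active = lowest replicate activation of at least 40%, so every replicate reaches that level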;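 note: 0% = median of neutral control wells and 100% = median of IBMX positive control wells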
FGF22 binding-2 – binders of human FGF22 protein, dose response, FGF22 synaptogenesis inhibitor project, biophysical, thermal shift, cherry-pick retest; recombinant FGF22 thermal shift, SYPRO orange fluorescence; hit rate 2% among 1,000; shares compounds with FGF22 binding-1; thermal shift activity, °C (ΔTm) at 38 µM;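 active = fitted rise in melting shift crosses a set limit at or below the top valid dose tested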
TSA no protein – compound-only thermal shift signal without protein, dose response, artefact control for FGF22 binder project, biochemical, cherry-picked samples, RT-PCR instrument; shares compounds with FGF22 binding-1; compound-only SYPRO orange thermal shift counter-screen, no protein; AC50, µM (titrated, usually from 38 µM); hit rate 2% among 1,000; AID 743019, 2013;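 active = rising signal whose fitted curve reaches the 0.54 level within the top valid dose, showing a melting point, actives reach about 13 µM in these data; inactive = the rest, including activity in the opposite direction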; note: value is where the raw curve crosses a fixed level and not half-maximal
The depositor's hits bear a star; i = inactive; . = no result shown; [ ] = another dose, or the depositor's remark.

SMILES	FGF22 binding-1	SIRT5 inh	ERAP1 inh	CASP6 VEID inh	GSIS activator	FGF22 binding-2	TSA no protein
c1ccc2[nH]c(CCCc3nc4ccccc4[nH]3)nc2c1	0.1	-0.1	-0.1	-6.5	.	.	.
CC1C(=O)Nc2ccc(S(=O)(=O)NCCc3ccc(Cl)cc3)cc2NC1=O (centres undefined)	1.6*	-1.3	-2.1	0.2	.	-0.372	i
C[C@H](O)C#Cc1ccc([C@@H]2[C@H](CO)N3CCCCN(CC4CCOCC4)C[C@@H]23)cc1	-0.2	-0.6	2.6	-2.1	19.3	.	.
O=C(C[C@@H]1C=C[C@@H](NC(=O)c2cccc(F)c2)[C@@H](CO)O1)NCCN1CCCC1	0.2	-0.9	-0.1	0.3	6.4	.	.
Cc1ccc(NC(=O)C2CCCN2C(=O)Oc2ccccc2)c(C)c1 (centres undefined)	2.2*	-0.8	3.2	3.1	-2.3	-0.007	i
COCCNC(=O)C[C@H]1CC[C@H](NC(=O)NC2CCCCC2)[C@@H](CO)O1	-0.2	0.4	1.6	5.9	12.7	.	.
CCC(=O)N1CC2(CCN(Cc3nccs3)CC2)c2c(n(C)c3cc(OC)ccc23)[C@@H]1CO	1.3*	.	1.1	.	35.3	0.144	i
CCn1c(SCC(O)c2ccccc2)nnc1-c1ccccc1 (centres undefined)	.	.	.	.	9.8	.	.
COC(=O)C[C@@H]1CC[C@H]2[C@@H](COc3ccc(NC(=O)NC(C)C)cc3C(=O)N2C)O1	1.3*	-4.8	0.2	-0.7	-0.9	0.025	i
CNC(=S)N(Cc1ccc(OC)cc1)C1CC(=O)N(c2ccc(C(=O)OC)cc2)C1=O (centres undefined)	2.2*	1.0	2.0	0.7	-36.6	-0.043	i
CCC(=O)N1CC2(CCN(Cc3nccs3)CC2)c2c(n(C)c3cc(OC)ccc23)[C@H]1CO	0.1	.	-0.8	.	1.9	.	.
COc1ccc(NC(=O)N(C)C[C@@H]2Oc3ccc(NC(=O)NC(C)C)cc3CC(=O)N([C@@H](C)CO)C[C@H]2C)cc1	0.2	2.6	3.4	0.7	18.9	.	.
Cc1ccc(S(=O)(=O)N(C)C[C@@H]2Oc3ccc(NC(=O)CCN4CCOCC4)cc3CC(=O)N([C@H](C)CO)C[C@@H]2C)cc1	-0.1	-1.6	-0.2	-1.7	14.7	.	.
C[C@H](CO)N1C[C@H](C)[C@@H](CN(C)C)Oc2ncc(-c3cccnc3)cc2C1=O	1.7*	8.1	-1.9	-3.9	.	0.075[42 µM]	i
Cc1cc2nc(/C(C#N)=C\c3ccc(-c4ccccc4C(=O)O)o3)[nH]c2cc1C	-0.1	1.0	-1.8	7.0	-16.4	.	.
Cc1nn(C)cc1NC(=O)C[C@H]1CC[C@@H]2[C@@H](COc3ccc(NC(=O)NC(C)C)cc3C(=O)N2C)O1	1.6*	-6.0	0.6	0.3	5.6	0.039	i
COc1ccccc1-c1cnc2c(c1)C(=O)N([C@@H](C)CO)C[C@H](C)[C@H](CN(C)C(=O)c1cccnc1)O2	1.9*	-2.6	0.2	-2.4	19.6	0.271	i
O=C(C[C@H]1C=C[C@@H](NC(=O)C2CCOCC2)[C@H](CO)O1)NCC1CC1	0.5	-4.6	-1.2	2.1	11.7	.	.
COc1cccc(S(=O)(=O)Nc2ccc3c(c2)[C@@H]2C[C@H](CC(=O)NC4CCCCC4)O[C@@H](CO)[C@@H]2O3)c1	1.6*	3.2	-5.2	-4.6	-6.6	0.139	i
NS(=O)(=O)c1ccc2c(c1)C(=NO)c1cc(S(N)(=O)=O)ccc1-2	28.1*	0.1	1.8	1.8	19.2	0.049	i
O=C(C[C@@H]1C[C@H]2c3cc(NC(=O)C4CCC4)ccc3O[C@H]2[C@@H](CO)O1)NCc1cc(F)ccc1F	28.1*	7.3	1.2	0.1	2.5	-0.028[42 µM]	i
Cc1cccc(C)c1-c1ccc(CN2C(CC(C)C)C(=O)N(Cc3cn(CC4CCCCC4)nn3)CCS2(=O)=O)cc1 (centres undefined)	.	-2.7	-1.7	-2.3	6.4	.	.
C[C@@H]1CN([C@H](C)CO)C(=O)c2cc(NC(=O)Cc3cn(C)c4ccccc34)ccc2O[C@@H]1CN(C)S(=O)(=O)c1ccccc1	25.0*	-1.5	-0.9	2.2	-1.5	0.161	i
O=C(C[C@H]1CC[C@@H]2[C@H](COC[C@@H](O)CN2CCC(F)(F)F)O1)NCc1ccc(Oc2ccccc2)cc1	-0.1	-0.2	-0.9	-1.7	-19.1	.	.
C/C(CC(=O)Nc1cccc(Cl)c1Cl)=N\NC(=O)C(=O)NC1CCCCC1	27.9*	-5.4	-2.6	-2.9	-1.5	0.051	i
SMILES	FGF22 binding-1	SIRT5 inh	ERAP1 inh	CASP6 VEID inh	GSIS activator	FGF22 binding-2	TSA no protein
C[C@H](CO)N1C[C@H](C)[C@H](CN(C)C)Oc2ccc(NC(=O)NC3CCCCC3)cc2CC1=O	2.0*	0.2	-1.6	-2.5	11.0	0.097[42 µM]	i
Cc1ccc(S(=O)(=O)N[C@H]2C=C[C@H](CC(=O)N3CCc4ccccc4C3)O[C@H]2CO)cc1	1.3*	-1.6	-2.7	1.5	-8.4	0.048[42 µM]	i
CNc1nc(-c2ccc(OC)cc2)c(-c2ccc(OC)cc2)s1	0.0	-1.4	.	0.2	18.0	.	.
C/C(=N\NC(=O)c1ccc(NS(=O)(=O)c2cccs2)cc1)c1cccs1	1.5*	10.9	-3.4	.	-1.5	0.017	i
C[C@@H]1CCCCO[C@H](CN(C)C(=O)CCC(F)(F)F)[C@H](C)CN([C@H](C)CO)C(=O)c2cc(NC(=O)Cc3ccccc3)ccc2O1	0.2	1.8	-0.9	-0.1	-17.0	.	.
O=C(C[C@H]1C[C@@H]2c3cc(NC(=O)NC4CCCC4)ccc3O[C@@H]2[C@H](CO)O1)NC1CCCC1	1.4*	-2.7	1.0	-1.0	4.8	-0.147	i
O=C(NCc1cc(F)cc(F)c1)[C@@H]1[C@@H](CO)[C@@H]2Cn3c(cccc3=O)[C@H]1N2C(=O)c1cnccn1	0.1	0.9	1.4	-0.7	15.0	.	.
CC(=O)Nc1c(O)nc(SCC(=O)Nc2ccc(C(C)=O)cc2)[nH]c1=O	0.3	0.1	3.7	19.4	-17.6	.	.
